The values below come from PubChem BioAssay (NCATS).

Inconclusive results are not listed. A call without a number means that no potency is given here. Activity calls are given as the source filed them. The call rests on the fitted dose curve; in most records, active means well fitted inhibition curve with a large enough effect; inconclusive means small, poorly fitted or top-dose-only effect; inactive means no such curve, though single readings can be large or run the other way.

The nature of the assay: qHTS assay for measurement of the activity of small molecule inhibitors on Zika virus induced Caspase-3 activity in human iPSC derived neural progenitor cells (hNPCs) (AID 1224857). Further: nearly all actives have a fitted effect of over 65% in size. The conditions noted are these: hNPCs ZIKV-induced caspase-3/7, Caspase-Glo luminescence, 6 h; series mostly up to 45.7 µM. The essentials:
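Caspase-3/7 induction by a 6-hour ZIKV infection was quantified with a luminescent Caspase-Glo 3/7 reagent incubated 30 minutes at room temperature. Compounds were preincubated with hNPCs for 1 hour; inhibition was calculated against uninfected and infected control wells.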
On the technique in general: Quantitative high-throughput screening tests each substance at several concentrations.
For `CSCC[C@@H](NC(=O)[C@@H](Cc1ccccc1)NC(=O)CNC(=O)CNC(=O)[C@@H](N)Cc1ccc(O)cc1)C(=O)O`, the Potency entry was “inactive”. With `CNCCc1ccc(O)c(O)c1`, the Potency result was “inactive”. The result for `C/C=C(/C)C(=O)O[C@H]1C(C)=C2[C@H]([C@@H]1OC(=O)CCCCCCC)[C@@](C)(OC(C)=O)C[C@H](OC(=O)CCC)[C@@]1(O)[C@H]2OC(=O)[C@@]1(C)O` reads “inactive”. For the compound `NC(=NCCC[C@H](N)C(=O)O)N[N+](=O)[O-]`, the Potency result is “inactive”.

With `NC(CCP(=O)(O)O)C(=O)O` (configuration not stated), the Potency result is “inactive”. The result for `CCNC(=O)CC1N=C(c2ccc(Cl)cc2)c2cc(OC)ccc2-n2c(C)nnc21` (configuration not stated) reads “inactive”; that for `CC1(N2CCC(n3c([C@@H]4CCCNC4)nc4ccccc43)CC2)CCCCCCC1`, “inactive”; that for `NC(CP(=O)(O)O)C(=O)O` (configuration not stated), “inactive”.

Consider `CCCCCCCCCCCCCCCC[N+](C)(C)C`, for which the Potency result was “inactive”. The result for `CCCN(CCC)C1CCc2ccc(O)cc2C1` (configuration not stated) reads “inactive”; that for `CCCN(CCC)[C@@H]1CCc2ccc(O)cc2C1`, “inactive”; that for `O=C(O)Cc1cnc[nH]1`, “inactive”. The result for `CNCCc1c[nH]c2ccc(O)cc12` reads “inactive”; that for `C[C@@H](N)Cc1cnc[nH]1`, “inactive”; that for `NC(=O)CN1CC(O)CC1=O` (configuration not stated), “inactive”.

For the compound `CCCCc1ccc(C(=O)O)nc1`, the Potency entry is “inactive”. The result for `C[N+]1(C)C2CCC1CC(OC(=O)C(CO)c1ccccc1)C2` (configuration not stated) reads “inactive”. The result for `c1ccc2sc(C3(N4CCCCC4)CCCCC3)cc2c1` reads “inactive”; that for `O=C1CCCN1CC#CCN1CCCC1`, “inactive”; that for `NCCc1c[nH]c2ccc(O)cc12`, “inactive”. The result for `O=C(O)CC[N+](=O)[O-]` reads “inactive”. On to `Cc1[nH]nc2ccc(-c3cncc(OC[C@@H](N)Cc4c[nH]c5ccccc45)c3)cc12`, for which the Potency entry was “inactive”.
